Assay results from PubChem BioAssay.
A number with no mark means an inactive call. Activity calls are given as the source filed them.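 The calls were made as follows: active = thallium flux through the channel raised or lowered by more than 3 SD from vehicle-only wells, actives on both sides; inactive = the rest.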

Assays:
Assay in all cases: BK channel mutant inhibitors and activators – cell-based, U2OS BacMam, thallium flux, beta subunits, selectivity assay, profiling panel (AID 1259406);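 also: initial slope of Thallos dye fluorescence rise after thallium is added; log ratio against the mean of 0.3% DMSO vehicle wells on the same plate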
[1] = system: F380Y/beta2Delta; conditions: U2OS BacMam BK variants, at 30 µM
[2] = system: F380Y/beta4; conditions: U2OS BacMam BK variants, at 30 µM
[3] = molecular target: Calcium-activated potassium channel subunit alpha-1 (Homo sapiens) + Leucine-rich repeat-containing protein 26 (Homo sapiens) (UniProt Q12791+Q2I0M4); conditions: U2OS BacMam BK variants, F380Y/Slo1WT/gamma1, at 30 µM
[4] = system: R275C; conditions: U2OS BacMam BK variants, at 30 µM
[5] = system: R275C/beta1; conditions: U2OS BacMam BK variants, at 30 µM
[6] = system: R275C/beta2Delta; conditions: U2OS BacMam BK variants, at 30 µM
[7] = system: R275C/beta4; conditions: U2OS BacMam BK variants, at 30 µM
[8] = system: R275C/Slo1WT/beta2; conditions: U2OS BacMam BK variants, at 30 µM

Calcium-activated potassium channel subunit alpha-1 (Homo sapiens) + Leucine-rich repeat-containing protein 26 (Homo sapiens), sequence (Q2I0M4 whole entry, looked up, one chain of several): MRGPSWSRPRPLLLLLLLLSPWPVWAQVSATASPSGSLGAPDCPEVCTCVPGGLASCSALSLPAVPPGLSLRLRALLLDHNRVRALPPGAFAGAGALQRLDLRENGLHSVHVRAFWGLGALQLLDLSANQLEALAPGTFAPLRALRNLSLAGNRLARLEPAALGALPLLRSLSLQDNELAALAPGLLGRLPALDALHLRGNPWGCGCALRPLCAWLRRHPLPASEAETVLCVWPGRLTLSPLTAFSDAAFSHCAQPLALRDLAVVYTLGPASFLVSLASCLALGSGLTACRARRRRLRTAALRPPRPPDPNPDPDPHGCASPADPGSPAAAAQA

| SMILES | log fold change Tl+ flux [1] | log fold change Tl+ flux [2] | log fold change Tl+ flux [3] | log fold change Tl+ flux [4] | log fold change Tl+ flux [5] | log fold change Tl+ flux [6] | log fold change Tl+ flux [7] | log fold change Tl+ flux [8] |
| --- | --- | --- | --- | --- | --- | --- | --- | --- |
| COc1ccc(C2CNC(=O)C2)cc1OC1CCCC1 (stereo not given) | -0.0248 | -0.115 (active) | -0.000443 | 0.0314 | 0.031 | -0.00816 | 0.0303 | 0.00671 |
| C#C[C@]1(O)CC[C@H]2[C@@H]3[C@H](C)CC4=C(CCC(=O)C4)[C@H]3CC[C@@]21C | 0.02 | 0.0383 | 0.094 (active) | -0.0625 | 0.155 (active) | 0.0649 | 0.0734 | 0.0272 |
| COc1cc2nc(N3CCN(C(=O)C4COc5ccccc5O4)CC3)nc(N)c2cc1OC (stereo not given) | -0.269 (active) | -0.235 (active) | -0.00742 | -0.0618 | 0.0698 | -0.0306 | -0.0729 | 0.00736 |
| CC(C)(C#N)c1cc(Cn2cncn2)cc(C(C)(C)C#N)c1 | 0.0269 | -0.0138 | 0.043 | -0.0232 | 0.00836 | 0.00182 | -0.00704 | -0.000892 |
| CCC(=O)O[C@]1(C(=O)SCF)[C@H](C)C[C@H]2[C@@H]3C[C@H](F)C4=CC(=O)C=C[C@]4(C)[C@@]3(F)[C@@H](O)C[C@@]21C | 0.0505 | 0.0435 | 0.0105 | -0.00436 | -0.000971 | 0.027 | 0.00493 | 0.0478 |
| C#C[C@]1(O)CC[C@H]2[C@@H]3CCc4cc(O)ccc4[C@H]3CC[C@@]21C | -0.0272 | – | 0.0947 (active) | -0.0326 | 0.0956 | 0.155 (active) | – | – |
| C[C@@H]1CN(CCCn2c3ccccc3c3ccccc32)C[C@H](C)N1 | 0.138 (active) | 0.64 (active) | 0.0245 | 0.377 (active) | 0.219 (active) | 0.146 (active) | 0.312 (active) | 0.00517 |
| COC1=C(OC)C(=O)C(CCCCCCCCCCO)=C(C)C1=O | -0.557 (active) | -0.388 (active) | -0.413 (active) | -0.199 (active) | -0.0599 | -0.151 (active) | -0.0932 (active) | -0.0534 |
| CCCc1c(OCCCCc2nn[nH]n2)ccc(C(C)=O)c1O | 0.0962 (active) | – | 0.186 (active) | 0.0659 | 0.282 (active) | 0.193 (active) | – | – |
| CC(C)(O)c1ccccc1CC[C@@H](SCC1(CC(=O)O)CC1)c1cccc(/C=C/c2ccc3ccc(Cl)cc3n2)c1 | 0.312 (active) | 0.64 (active) | 0.354 (active) | 0.131 (active) | 0.782 (active) | 0.293 (active) | 0.977 (active) | 0.13 (active) |
| CN1[C@@H]2CC[C@H]1CC(OC(=O)c1c[nH]c3ccccc13)C2 (stereo not given in full) | 0.0725 | 0.0611 | -0.0185 | -0.064 | 0.026 | 0.045 | 0.0432 | 0.00303 |
| Cc1ccc(NC(=O)c2ccc(CN3CCN(C)CC3)cc2)cc1Nc1nccc(-c2cccnc2)n1 | 0.0732 | – | -0.0387 | -0.00147 | 0.00665 | 0.0291 | – | – |
| CN(Cc1cnc2nc(N)nc(N)c2n1)c1ccc(C(=O)N[C@@H](CCC(=O)O)C(=O)O)cc1 | -0.018 | – | 0.0152 | 0.0652 | -0.0323 | 0.0014 | – | – |
| CN1CCC(=C2c3ccccc3CCc3sccc32)CC1 | -0.0147 | – | 0.0222 | -0.0315 | 0.0886 | 0.0371 | – | – |
| Cc1cccc(C)c1OCC(C)N (stereo not given) | 0.00522 | 0.033 | 0.0106 | 0.0441 | 0.0258 | 0.00537 | 0.0107 | 0.0729 |
| Cc1ccsc1C(=CCCN1CCC[C@@H](C(=O)O)C1)c1sccc1C | 0.0383 | 0.0453 | 0.0044 | -0.056 | 0.0901 (active) | 0.0627 | 0.0287 | 0.0117 |
| Cc1cnc(NC(=O)C2=C(O)c3ccccc3S(=O)(=O)N2C)s1 | 0.0267 | 0.0475 | 0.0367 | -0.0331 | 0.00607 | 0.00306 | 0.00145 | 0.0334 |
| CCc1oc2ccccc2c1C(=O)c1cc(Br)c(O)c(Br)c1 | 0.479 (active) | 0.628 (active) | 0.428 (active) | 0.0187 | 0.704 (active) | 0.431 (active) | 0.722 (active) | 0.347 (active) |
| CC1CCN(CCCC(=O)c2ccc(F)cc2)CC1 | 0.0189 | – | 0.000816 | 0.0359 | -0.0458 | 0.0277 | – | – |
| O=C(NCCO[N+](=O)[O-])c1cccnc1 | -0.00246 | 0.013 | 0.000443 | -0.059 | -0.0194 | 0.000208 | 0.0335 | -0.00283 |
| COC(=O)CCc1ccc(OCC(O)CNC(C)C)cc1 (stereo not given) | 0.0184 | -0.0155 | -0.00535 | -0.0168 | 0.0198 | 0.0115 | 0.0115 | 0.0231 |
